HCV inh: inhibitors of hepatitis C virus infection. Potency, µM (titrated, usually from 41.8 µM), for the others: at the highest dose activity change, negative = inhibition, usual class: inhibitors. hit rate 3.4% among 340,000. AID 651820. Huh7.5.1 HCVcc-Cre infection, luciferase reporter, 44 h
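Reporter virus HCVcc-Cre (~0.5 moi) infects cells exposed to compound; seeding density 1,000 cells/well with 4 h settling beforehand. Luminescence, 15 sec read, taken 44 h post-infection following a 15 min RT substrate incubation.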
Sm TGR inh: blocks Schistosoma mansoni thioredoxin glutathione reductase; AID 485364; Potency, µM (top dose mostly 114 µM), inactives show top-dose activity change, negative = inhibition, hits mostly inhibitors; Q962Y6; purified TGR, DTNB reduction, TNB absorbance 405 nm; hit rate 3% among 360,000; also: nearly all actives have a fitted effect of over 60% in size
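First, TGR (20 nM dispensed) and NADPH were mixed with compound. Second, a 15 min room-temperature incubation followed. Third, further NADPH and then DTNB were added to start the reaction. Finally, TNB absorbance was monitored kinetically.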
FMDV inh: foot and mouth disease virus antiviral activity | AID 1159524 | hit rate 1.2% among 410,000 | Potency, µM (series often up to 57.9 µM), for inactives: top-dose activity change, negative = inhibition, usual class: inhibitors | FMDV antiviral cell-based qHTS; calls by dose curve; tested in HEK293T cells; also: read-out not given here; nearly all actives have a fitted effect of over 45% in size
Lassa entry inh: inhibitors of Lassa virus binding or cell entry; Lassa virus pseudotype entry inhibition, cell reporter; Potency, µM (series often up to 37.9 µM), without a hit: at the highest dose activity change, negative = inhibition, hits mostly inhibitors; hit rate 1.2% among 300,000; calls by dose curve; tested in HEK293 cells; also: nearly all actives have a fitted effect of over 50% in size
RE007 growth inh: less growth of the S. pombe RE007 Vpr strain; hit rate 0.21% among 360,000; AID 651644; S. pombe RE007 Vpr strain, BacTiter-Glo ATP luminescence, 24 h; Potency, µM (series often up to 92.2 µM), for inactives: at the highest dose activity change, negative = less growth, actives largely listed as inhibitors; active = well fitted falling curve with a large enough effect; inconclusive = small, poorly fitted or top-dose-only effect; inactive = no such curve, though single readings can be large or run the other way; also: nearly all actives have a fitted effect of over 50% in size
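Fission yeast strain RE007, carrying one chromosomally integrated HIV-1 vpr copy, was seeded at OD 0.01 in PMG+AL medium with 23 nL pinned compound. After 24 h at 30 °C and 99% humidity, viability was read by BacTiter-Glo luminescence.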
Marburg entry inh: Marburg virus entry inhibition. Marburg virus pseudotyped entry inhibition, cell reporter. Potency, µM (titrated, usually from 37.8 µM), inactives show top-dose activity change, negative = inhibition, actives largely listed as inhibitors. hit rate 1.8% among 300,000; calls by dose curve; tested in HEK293 cells
An asterisk follows results filed as active; ? = inconclusive; / = no result given; [ ] = remark or other dose. A selection: hits, their analogues and other compounds. The true share with any hit is near 7.2%. Unless noted, calls follow the shape of the dose curve; as a rule, active = well fitted curve in the direction sought with a large enough effect; inconclusive = small, poorly fitted or top-dose-only effect, or another doubt; inactive = no such curve, though single readings can be large; an effect the other way counts as inactive or inconclusive. % is scaled to controls: 0 for no effect and ±100 for the full control effect; potency is read from the fitted curve at half-maximal effect.

SMILES	HCV inh	Sm TGR inh	FMDV inh	Lassa entry inh	RE007 growth inh	Marburg entry inh
CCCC(=O)Nc1cccc(NC(=O)c2ccc3c(c2)OCCO3)c1	?	-11%	0%	-1%	-10%	-9%
Cc1cc(O)c(C(c2ccc(F)cc2)N2CCN(c3ccccc3)CC2)c(=O)n1Cc1ccco1 (stereo unspecified)	/	10µM*	0%	6%[46.1 µM]	/	/
CCOC(=O)C1CCN(C(=O)Cn2ncc3c4ccccc4n(Cc4ccccc4F)c3c2=O)CC1	/	5%	-12%	-13%[46.1 µM]	/	-4%[46.1 µM]
CC(=O)Nc1ccc(NC2=Nc3ccccc3N3C2=Nc2c(c(C)nn2-c2ccccc2)C3c2ccccc2)cc1 (stereo unspecified)	1%	16%	10µM*	?	2%	?
Cc1oc2ncnc(N3CCCCC3)c2c1C(=O)NCC1CCN(Cc2ccc(F)cc2)CC1	/	0%	-24%	19%[46.1 µM]	/	/
O=C(Nc1ccc(N2CCCC2)c(S(=O)(=O)Nc2cccc(C(F)(F)F)c2)c1)c1cccs1	?	-9%	35%	?	14%	1.4µM*
CCN(CC)c1ccc(/C=C/c2ccc3ccc(OC)cc3[n+]2CC)cc1	2.2µM*	0%	7.9µM*	/	?	/
CN(C)c1ccc(/C=C(\C#N)c2ccccn2)cc1	?	-13%	?	1.4µM*	?	1.2µM*
COc1cccc(C(=O)Nc2ccccc2-c2nnc(-c3cc(OC)ccc3Br)o2)c1	/	14%	7%	1%[46.1 µM]	/	-5%[46.1 µM]
CCC(O)(CC)C(=O)NN(C(=O)CCl)c1ccccc1	-13%	22µM*	?	-27%	17%	?
CC(C)(C)c1ccc(OCC(=O)NNC(=S)NC(=O)c2ccco2)c(Br)c1	?	0%	4%	?	-4%	?
CCN(CC)S(=O)(=O)c1cccc(C(=O)/C=C2/N(C)c3ccccc3C2(C)C)c1	10µM*	3%	?	?	7%	?
CC1=C(C(=O)OC2CCCCCCC2)C(c2ccc(O)cc2)NC(=O)N1 (stereo unspecified)	21%	?	/	2.6µM*	16%	0%
c1ccc(-c2nc(-c3cccs3)[nH]c2-c2ccccc2)cc1	?	-22%	0%	4%	19%	?
C=Cc1ccc(N=Cc2c(O)ccc3ccccc23)cc1	-4%	63µM*	-3%	-24%[46.1 µM]	-16%	-21%[46.1 µM]
Cn1c(=O)c2c(nc(SCC(=O)Nc3ccc(F)cc3F)n2Cc2ccccc2)n(C)c1=O	/	-11%	10%	14%[46.1 µM]	/	-2%[46.1 µM]
CC(C)C[C@H]1COc2cc(F)ccc2S(=O)(=O)N1	/	/	/	-2%[46.1 µM]	/	/
Cc1ccc(C)c(Cn2c(-c3cccs3)nc3ccccc32)c1	/	0%	-29%	-12%[46.1 µM]	/	-3%[46.1 µM]
O=C(O)CCC(=O)c1ccc(-c2ccccc2)cc1	9%	-1%	8%	-5%	-12%[18.4 µM]	32%
O=C(Cn1cc(SCc2c(F)cccc2Cl)c2ccccc21)N1CCCCC1	/	5%	21%	5%[46.1 µM]	/	/
CCCCn1nnnc1SCC(=O)NCc1ccco1	9%	40µM*	-5%	/	/	-1%
O=C1CC(N2CCSCC2)C(=O)N1c1cccc(Cl)c1 (stereo unspecified)	3%	28µM*	-19%	/	?	/
O=C(NCCc1ccccn1)c1cnn(-c2ncc3c(n2)-c2ccccc2CC3)c1C1CC1	/	/	-27%	/	/	/
CCCn1nc(NC(=O)c2cccs2)c2cc3cc(C)ccc3nc21	22µM*	-10%	5%	?	-17%	1%[46.1 µM]
Fc1cccc(NC(=S)N2CCN(c3ccccn3)CC2)c1	-31%	4%	-3%	13µM*	-3%	-7%
CCC[C@H](CCC(=O)Nc1ccc(C(=O)OCC)cc1)C(=O)O	/	/	/	/	/	-6%
COc1ccc(OC)c(C2NC(=O)N(C)C(C)=C2C(=O)OCc2ccccc2)c1 (stereo unspecified)	-11%	5%	?	/	1%	/
COc1ccc(NCc2nc3ccccc3n2CCOc2ccccc2C)cc1	/	1%	10%	-1%[46.1 µM]	/	?

Screening data (PubChem BioAssay)
